Results published in PubChem BioAssay AID1159580 (chemical genetic matrix, 2015).
Values joined by “and” are separate entries in the source; they are usually repeats but may differ in a detail not shown here. Equal entries are not always repeated. In all, about 5,500 compounds went through this assay and about 2,000 (36%) were called active. Another 18% or so got no clear call; they are omitted. No stated cut-off is given here; in the data, active means normalized growth mostly below about 0.91 (no sharp cut-off); inconclusive means no clear call, values can overlap the other calls; inactive means mostly above about 0.92. The list shows a part of the results.

Experiment: chemical genetic growth profiling, strain panel (AID 1159580);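 further: tested at 20 µM; growth read once vehicle control cultures reached saturation at 30 °C; 1 = growth at the plate median or of vehicle wells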
Conditions: S. cerevisiae deletion strains, growth OD

Measured: normalized growth

CC1(C)C(=O)C=C[C@@]2(C)C1C[C@@H](O)[C@]1(C)C2CC[C@@]2(C)[C@H](c3ccoc3)OC(=O)[C@H]3O[C@]321 (stereo partly specified)
inactive: locus YAL021C, strain ccr4, stronger effect = lower value 0.988 | locus YAL026C, strain drs2, stronger effect = lower value 0.996 | locus YAL030W, strain snc1, stronger effect = lower value 0.995 | locus YBL061C, strain skt5, stronger effect = lower value 1 | locus YBR009C, strain hhf1, stronger effect = lower value 1 | locus YBR021W, strain FUR4, stronger effect = lower value 1 | locus YBR023C, strain chs3, stronger effect = lower value 1.01 | locus YBR171W, strain sec66, stronger effect = lower value 0.998 | locus YBR229C, strain ROT2, stronger effect = lower value 0.939 | locus YBR231C, strain swc5, stronger effect = lower value 1.01 | locus YBR279W, strain paf1, stronger effect = lower value 1 | locus YCL011C, strain gbp2, stronger effect = lower value 1.01 | locus YCL016C, strain dcc1, stronger effect = lower value 1 | locus YCL029C, strain bik1, stronger effect = lower value 0.969 | locus YCL061C, strain MRC1, stronger effect = lower value 0.998 | locus YCL069W, strain vba3, stronger effect = lower value 0.998 | locus YCR088W, strain abp1, stronger effect = lower value 0.999 | locus YDL005C, strain med2, stronger effect = lower value 0.999 | locus YDL035C, strain GPR1, stronger effect = lower value 0.956 | locus YDL040C, strain nat1, stronger effect = lower value 1 | locus YDL074C, strain BRE1, stronger effect = lower value 0.958 | locus YDL101C, strain DUN1, stronger effect = lower value 0.98 | locus YDL185W, strain tfp1, stronger effect = lower value 0.954 | locus YDL192W, strain arf1, stronger effect = lower value 0.979 | locus YDR001C, strain nth1, stronger effect = lower value 0.985 | locus YDR069C, strain doa4, stronger effect = lower value 1.01 | locus YDR101C, strain arx1, stronger effect = lower value 0.97 | locus YDR137W, strain rgp1, stronger effect = lower value 0.985 | locus YDR159W, strain sac3, stronger effect = lower value 1.01 | locus YDR162C, strain NBP2, stronger effect = lower value 0.949 | locus YDR195W, strain ref2 0.986 | locus YDR297W, strain sur2, stronger effect = lower value 1 | locus YDR318W, strain mcm21, stronger effect = lower value 0.972 | locus YDR334W, strain swr1, stronger effect = lower value 0.995 | locus YDR335W, strain msn5, stronger effect = lower value 0.996 | locus YDR388W, stronger effect = lower value 0.996 | locus YDR392W, strain spt3, stronger effect = lower value 1.01 | locus YDR502C, strain sam2, stronger effect = lower value 1 | locus YEL003W, strain gim4, stronger effect = lower value 1 | locus YEL037C, strain rad23, stronger effect = lower value 0.995 | locus YEL061C, strain CIN8 (second series), stronger effect = lower value 0.994 | locus YER015W, strain faa2, stronger effect = lower value 0.99 | locus YER016W, strain bim1, stronger effect = lower value 1 | locus YER110C, stronger effect = lower value 0.968 | locus YER111C, strain swi4, stronger effect = lower value 1 | locus YER155C, strain BEM2 (second series), stronger effect = lower value 1 | locus YER155C, strain BEM2, stronger effect = lower value 1.01 | locus YER167W, strain BCK2, stronger effect = lower value 0.973 | locus YFR010W, strain ubp6, stronger effect = lower value 0.984 | locus YGL078C, strain dbp3, stronger effect = lower value 0.992 | locus YGL086W, strain mad1, stronger effect = lower value 0.988 | locus YGL167C, strain pmr1, stronger effect = lower value 1.01 | locus YGL173C, strain kem1, stronger effect = lower value 1.01 | locus YGL227W, strain vid30, stronger effect = lower value 1.01 | locus YGL240W, strain doc1, stronger effect = lower value 1.01 | locus YGL248W, strain PDE1, stronger effect = lower value 0.961 | locus YGL253W, strain hxk2, stronger effect = lower value 1 | locus YGR135W, strain pre9, stronger effect = lower value 1.04 | locus YGR229C, strain SMI1, stronger effect = lower value 0.95 | locus YGR252W, strain gcn5, stronger effect = lower value 0.965 | locus YHR013C, strain ard1, stronger effect = lower value 1.01 | locus YHR027C, strain rpn1, stronger effect = lower value 0.986 | locus YHR030C, strain SLT2, stronger effect = lower value 0.966 | locus YHR079C, strain IRE1 (second series), stronger effect = lower value 0.99 | locus YHR079C, strain IRE1, stronger effect = lower value 0.936 | locus YHR094C, strain hxt1, stronger effect = lower value 0.978 | locus YHR129C, strain ARP1, stronger effect = lower value 0.987 | locus YHR142W, strain chs7, stronger effect = lower value 1.01 | locus YHR200W, strain rpn10, stronger effect = lower value 0.976 | locus YIL066C, strain RNR3, stronger effect = lower value 0.94 | locus YIL073C, strain SPO22, stronger effect = lower value 0.928 | locus YIL125W, strain kgd1, stronger effect = lower value 0.985 | locus YIR030C, strain dcg1, stronger effect = lower value 0.992 | locus YJL092W, strain hpr5, stronger effect = lower value 0.999 | locus YJL095W, strain BCK1 (second series), stronger effect = lower value 1 | locus YJL095W, strain BCK1, stronger effect = lower value 1.01 and 0.956 | locus YJL115W, strain asf1, stronger effect = lower value 0.997 | locus YJL129C, strain trk1, stronger effect = lower value 0.991 | locus YJL134W, strain LCB3, stronger effect = lower value 0.98 | locus YJL154C, strain vps35, stronger effect = lower value 0.992 | locus YJL164C, strain tpk1, stronger effect = lower value 1 | locus YJL166W, strain qcr8, stronger effect = lower value 1.01 | locus YJL168C, strain set2, stronger effect = lower value 0.998 | locus YJL187C, strain SWE1 (second series), stronger effect = lower value 1 | locus YJL187C, strain SWE1, stronger effect = lower value 1.02 | locus YJR043C, strain POL32, stronger effect = lower value 0.937
